This note sets out measurements from PubChem BioAssay (Tox21).

For test [1], the target named is Luciferin 4-monooxygenase (Photinus pyralis) (UniProt P08659). As to the kind of experiment: qHTS assay to identify small molecule inhibitors of firefly luciferase (AID 1224835). Note: nearly all actives have a fitted effect of over 25% in size. Note: potency is the fitted concentration of half-maximal effect. In a few lines:
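Quantitative HTS format; KM concentrations of both substrates. Purified P. pyralis FLuc activity quantified from luminescence images.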
For orientation: qHTS replaces the single test concentration by a dilution series.

The nature of test [2]: qHTS assay to identify small molecule agonists of the constitutive androstane receptor (CAR) signaling pathway - cell viability counter screen (AID 1224836). Note: series mostly up to about 92 µM; nearly all actives have a fitted effect of over 45% in size. The gist of the method: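 HepG2-CYP2B6-hCAR, 2500 cells/well, 4 h pre-incubation; cpd 15 conc + PK11195 0.75 uM final; 23 h, 37 C/5% CO2; CellTiter-Fluor, fluorescence.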
Test [3] in a line: qHTS assay to identify small molecule antagonists of the constitutive androstane receptor (CAR) signaling pathway - cell viability counter screen (AID 1224837). Note: series mostly up to about 92 µM; nearly all actives have a fitted effect of over 45% in size. In a few lines: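 HepG2-CYP2B6-hCAR cells, 2500/well, 4 hr pre-incubation; compound titration, 15 conc.; CITCO 50 nM final; 23 hr, 37 C/5% CO2; CellTiter-Fluor, fluorescence intensity.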
Test [4] addresses Nuclear receptor subfamily 1 group I member 3 (Homo sapiens) (UniProt Q14994). As to the kind of experiment: qHTS assay to identify small molecule antagonists of the constitutive androstane receptor (CAR) signaling pathway (AID 1224838).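 Note: HepG2 cells stably expressing hCAR with CYP2B6 luciferase reporter stimulated by CITCO; nearly all actives have a fitted effect of over 40% in size.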 The gist of the method:
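HepG2-CYP2B6-hCAR cells; 4 h pre-incubation; cpd (15 conc) + CITCO 50 nM final; 24 h, 37 C/5% CO2; ONE-Glo, luminescence.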

Test [5] shares this target. The experiment in a line: qHTS assay to identify small molecule agonists of the constitutive androstane receptor (CAR) signaling pathway (AID 1224839).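 For activation: HepG2 cells stably carrying human CAR and a CYP2B6 luciferase reporter; series mostly up to about 92 µM.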 Note: nearly all actives have a fitted effect of over 15% in size. Note: potency is the fitted concentration of half-maximal effect. The gist of the method:
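HepG2-CYP2B6-hCAR cells, 2500/well, 4 h pre-incubation; compounds 15 conc.; PK11195 0.75 uM final; 24 h, 37 C/5% CO2; ONE-Glo luciferase read.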

The nature of test [6]: qHTS assay to identify small molecule antagonists of the estrogen related receptor signaling pathway with the pleiotropic PPARgamma coactivator (PGC) from Tox21 10K library - cell viability counter screen (AID 1224840; active = well fitted cell-killing curve with a large enough effect in the repeat runs, not every such curve was filed as active; note: nearly all actives have a fitted effect of over 40% in size). In a few lines:
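PGC/ERR cells, 2,000/well; 6 h pre-incubation 37 C/5% CO2; cpd in DMSO via pin tool; 17.5 h 37 C; CellTiter-Fluor, 30 min; fluorescence.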

Test [7] concerns the target Thyrotropin receptor (Homo sapiens) (UniProt P16473). The experiment in a line: qHTS assay to identify small molecule agonists of the thyroid stimulating hormone receptor (TSHR) signaling pathway (AID 1224843; calls by dose curve; note: nearly all actives have a fitted effect of over 45% in size). The gist of the method:
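Cell line HEK293 with TSHR; density 800/well. Exposure 30 min RT. Readout HTRF cAMP (cAMP-d2/anti-cAMP-cryptate), 1 h RT before reading.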

A short description of test [8]: qHTS assay to identify small molecule agonists of the hypoxia (HIF-1) signaling pathway - cell viability counter screen (AID 1224844; calls by dose curve; note: nearly all actives have a fitted effect of over 50% in size). The gist of the method:
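ME-180 HRE-bla cells, 2,000/well, 0.5% dialyzed FBS; 5 hr settle, 17 hr compound at 37C/5% CO2; CCF4-AM reporter read first, then CellTiter-Glo luminescence after 30 min RT.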

Test [9] in a line: qHTS assay to identify small molecule agonists of H2AX (AID 1224845; active = well fitted activation curve with a large enough effect in the signal ratio in the repeat runs, not every such curve was filed as active; the % refers to the signal ratio; note: potency is the fitted concentration of half-maximal effect). In a few lines:
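Wild-type CHO-K1 cells plated overnight, then exposed 3 hr at 37C to compounds at 15 concentrations (0.76% DMSO). Lysed, then HTRF anti-pH2AX(S139)-cryptate/anti-H2AX-d2 detection after 24 hr at room temperature; emissions 665 and 620 nm.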

Test [10] can be described thus: qHTS assay to identify small molecule agonists of the hypoxia (HIF-1) signaling pathway (AID 1224846; active = well fitted activation curve with a large enough effect in the signal ratio in the repeat runs, not every such curve was filed as active; the % refers to the signal ratio). In a few lines: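 Cell line: CellSensor HRE-bla ME-180; 2,000 cells/well; 0.5% dialyzed FBS; 5 h preincubation; DMSO compound pin transfer; 17 h, 37C, 5% CO2; CCF4-AM added; bla FRET signal scored for activation.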
Test [11] can be described thus: qHTS RealTime-Glo MT Cell Viability Assay in HepG2 cells - 24 hour (AID 1224867). Note: nearly all actives have a fitted effect of over 50% in size. The gist of the method: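 Tox21 10K library screened in qHTS format on HepG2 cells carrying RealTime-Glo reagents. Compounds were added after a 5 h preincubation, and the luminescent signal from continuous culture was measured repeatedly during 40 h treatment.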
Test [12] can be described thus: qHTS RealTime-Glo MT Cell Viability Assay in HEK293 cells - 32 hour (AID 1224868). Note: top concentration of the series differs between compounds; nearly all actives have a fitted effect of over 50% in size. In a few lines:
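Luminescence generated by NanoLuc from substrate produced by living HEK293 cells served as the viability signal. Each value reflects the reading at its stated time point during continuous 40 h compound exposure at 37 C.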

The nature of test [13]: A CellTox Green Cytotoxicity Assay to monitor cytotoxicity in HEK293 cells - 0 hour (AID 1224869). Note: nearly all actives have a fitted effect of over 50% in size. The gist of the method:
(§1)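 Nonlytic real-time cytotoxicity: HEK293 + CellTox Green reagent plated, 5 h preincubation, pintool compound addition (23 nL in DMSO), 37 C for 40 h, fluorescence measured at successive time points.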

Test [14] can be described thus: qHTS RealTime-Glo MT Cell Viability Assay in HepG2 cells - 40 hour (AID 1224870). Note: nearly all actives have a fitted effect of over 50% in size. Note: potency is the fitted concentration of half-maximal effect. The gist of the method:
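HepG2 cells mixed with RealTime-Glo MT reagents (NanoLuc plus cell-permeant prosubstrate) were seeded at 600 cells/well, incubated 5 h at 37 C/5% CO2, then pinned with compounds in DMSO; nonlytic luminescence tracked viability during 40 h treatment.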

A short description of test [15]: A CellTox Green Cytotoxicity Assay to monitor cytotoxicity in HEK293 cells - 40 hour (AID 1224871). Note: nearly all actives have a fitted effect of over 45% in size. Note: potency is the fitted concentration of half-maximal effect. The gist of the method:
as §1

Test [16] can be described thus: qHTS assay to identify small molecule agonists of H2AX - cell viability counter screen (AID 1224847; calls by dose curve; note: top concentration of the series differs between compounds; nearly all actives have a fitted effect of over 30% in size). In a few lines: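 Cells plated first: CHO-K1, 1000 per well in 10% FBS medium, incubated overnight at 37C. Then 15-point compound titration added (final DMSO 0.76%) for 3 hr. Finally CellTiter-Glo added and luminescence read.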

A number with no mark means an inactive call. Results filed as inconclusive are left out. The source made the active and inactive calls. Unless noted, calls come from the whole dose curve; as a rule, active = well fitted curve in the direction sought with a large enough effect in the repeat runs; inconclusive = weak or mixed curves; inactive = no such curve, though single readings can be large; an effect the other way counts as inactive or inconclusive.

Luciferin 4-monooxygenase (Photinus pyralis), sequence (P08659 whole entry, looked up): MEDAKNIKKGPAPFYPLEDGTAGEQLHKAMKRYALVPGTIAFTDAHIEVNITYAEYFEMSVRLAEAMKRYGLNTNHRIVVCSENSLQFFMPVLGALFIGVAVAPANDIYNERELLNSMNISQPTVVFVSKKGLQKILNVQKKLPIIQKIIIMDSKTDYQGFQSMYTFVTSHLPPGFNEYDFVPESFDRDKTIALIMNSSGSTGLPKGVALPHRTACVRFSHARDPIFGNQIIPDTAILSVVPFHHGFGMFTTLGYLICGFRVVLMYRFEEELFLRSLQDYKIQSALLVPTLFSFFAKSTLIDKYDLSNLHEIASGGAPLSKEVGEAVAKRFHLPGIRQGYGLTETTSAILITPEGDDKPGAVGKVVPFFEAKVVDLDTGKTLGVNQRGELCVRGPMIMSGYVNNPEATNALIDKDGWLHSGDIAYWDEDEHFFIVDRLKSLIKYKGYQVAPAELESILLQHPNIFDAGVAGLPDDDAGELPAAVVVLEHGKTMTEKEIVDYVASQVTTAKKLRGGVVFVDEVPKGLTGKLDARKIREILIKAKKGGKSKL
Nuclear receptor subfamily 1 group I member 3 (Homo sapiens), sequence (Q14994 whole entry, looked up): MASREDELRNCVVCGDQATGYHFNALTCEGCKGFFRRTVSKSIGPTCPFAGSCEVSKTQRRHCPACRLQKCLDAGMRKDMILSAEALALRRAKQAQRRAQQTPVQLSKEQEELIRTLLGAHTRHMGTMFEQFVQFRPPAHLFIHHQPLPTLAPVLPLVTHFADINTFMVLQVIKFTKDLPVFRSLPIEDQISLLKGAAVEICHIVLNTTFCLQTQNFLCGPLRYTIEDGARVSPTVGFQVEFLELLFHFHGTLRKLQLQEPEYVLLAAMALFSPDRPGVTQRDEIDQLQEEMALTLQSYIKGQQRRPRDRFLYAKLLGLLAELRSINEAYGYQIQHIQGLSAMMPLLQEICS
Thyrotropin receptor (Homo sapiens), sequence (P16473 whole entry, looked up): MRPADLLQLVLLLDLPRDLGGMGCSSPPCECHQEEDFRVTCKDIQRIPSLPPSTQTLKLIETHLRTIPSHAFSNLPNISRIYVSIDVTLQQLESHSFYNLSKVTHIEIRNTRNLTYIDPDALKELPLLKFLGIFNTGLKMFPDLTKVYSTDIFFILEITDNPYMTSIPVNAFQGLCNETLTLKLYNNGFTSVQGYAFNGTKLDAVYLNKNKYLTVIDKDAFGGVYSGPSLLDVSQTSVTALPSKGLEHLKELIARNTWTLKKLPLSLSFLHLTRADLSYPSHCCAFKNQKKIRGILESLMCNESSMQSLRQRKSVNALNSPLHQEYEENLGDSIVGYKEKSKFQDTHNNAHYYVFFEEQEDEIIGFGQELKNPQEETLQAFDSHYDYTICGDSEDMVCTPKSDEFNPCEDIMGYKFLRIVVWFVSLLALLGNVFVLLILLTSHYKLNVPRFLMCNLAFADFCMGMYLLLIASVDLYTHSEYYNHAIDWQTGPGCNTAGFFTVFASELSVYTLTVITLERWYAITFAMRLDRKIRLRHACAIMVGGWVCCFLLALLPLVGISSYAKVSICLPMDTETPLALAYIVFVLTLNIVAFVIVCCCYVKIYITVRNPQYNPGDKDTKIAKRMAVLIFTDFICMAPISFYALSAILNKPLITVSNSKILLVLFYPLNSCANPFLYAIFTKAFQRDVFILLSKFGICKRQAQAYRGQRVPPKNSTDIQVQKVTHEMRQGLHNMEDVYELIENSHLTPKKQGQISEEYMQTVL

On to `CCCC[N+](C)(CCCC)CCCC`, for which the Potency result in [1], in [4], in [5], in [7], in test [8] and in [9] was “inactive” throughout. Also, the Potency entry in test [12], in test [14] and in test [15] was “inactive” throughout. Besides, the outcome in test [2], in [3], in test [6], in test [10], in test [11] and in [13] was inactive.

For the compound `CC(=O)c1cnccn1`, the Potency result in [1], in [4], in test [5], in test [7], in test [8] and in [9] was “inactive” each time. The Potency entry in test [12] and in [14] was “inactive” each time. For the same compound, the call in [2], in [3], in test [6], in test [10] and in [11] was inactive. Further, the Potency in [15] is 16.2 µM (active).

With `CCCc1nn(C)c2c(=O)[nH]c(-c3cc(S(=O)(=O)N4CCN(C)CC4)ccc3OCC)nc12`, the Potency entry in test [1], in test [4], in test [5], in [7], in [8] and in test [14] was “inactive” in each case. Also, the Potency result in [15] was “inactive”. The compound was called inactive in test [2], in test [3], in test [6], in test [10], in [16] and in test [11].

Turning to `CC1=CCC(O)(C(C)C)CC1` (stereo unspecified), the Potency entry in test [1], in test [4], in test [5], in [7], in [8] and in [9] was “inactive” each time. Moreover, the Potency entry in [12] and in test [14] was “inactive” each time. Besides, the compound was called inactive in test [2], in [3], in [6], in test [16] and in [11].

For the compound `Nc1ccncc1N`, the Potency entry in test [1], in test [4], in test [5], in test [7], in test [8] and in test [12] was “inactive” throughout. Besides, the Potency entry in [14] and in [15] was “inactive” in each case. Also, the compound was called inactive in [2], in test [3], in test [6], in test [10], in [11] and in [13].

For the compound `NC(=O)N[C@@H](CCC(=O)O)C(=O)O`, the Potency result in test [1], in test [4], in test [5], in test [7], in test [8] and in test [9] was “inactive” each time. Besides, the Potency result in test [12], in test [14] and in [15] was “inactive” in each case. The compound was classed as inactive in test [2], in test [3], in test [6], in test [10], in [11] and in test [13].

As to `C1CCC2(CCCCO2)OC1`, the Potency result in test [1], in test [4], in [5], in test [7], in test [8] and in [9] was “inactive” throughout. The Potency entry in test [12], in test [14] and in [15] was “inactive” each time. Moreover, the outcome in test [2], in test [3], in [6], in test [10] and in [11] was inactive.

In the case of `CC1=NS(=O)(=O)c2cc(Cl)ccc2N1`, the Potency result in [1], in [4], in [5], in [7], in [8] and in test [12] was “inactive” throughout. Also, the Potency entry in [14] is “inactive”. In addition, the call in test [2], in test [3], in test [6], in [16], in test [11] and in test [13] was inactive.

Take `CC(C)(C)OC(=O)c1cccc(N)c1`: the Potency in [1] was 57.9 µM (active). The compound was classed as inactive in test [2], in test [3], in test [6], in [10], in test [16] and in [11]. In addition, the Potency result in test [4], in test [5], in [7], in test [8], in test [9] and in [12] was “inactive” each time. Also, the Potency result in test [14] and in test [15] was “inactive” in each case.

As to `Cc1nc2ccc(CN(C)c3ccc(C(=O)N[C@@H](CCC(=O)O)C(=O)O)s3)cc2c(=O)[nH]1`, the Potency entry in [1], in test [4], in test [5], in test [7], in test [8] and in test [12] was “inactive” each time. The Potency entry in test [14] and in [15] was “inactive” each time. For the same compound, the outcome in test [2], in [3], in test [6], in [10], in test [16] and in test [11] was inactive. The Potency in test [9] is 0.619 µM (active).

Regarding `C[N+](C)(C)CCCCCCCCCC[N+](C)(C)C`, the Potency entry in [1], in test [4], in test [5], in test [7], in test [12] and in test [14] was “inactive” each time. Besides, in [15], the Potency entry was “inactive”. Also, the compound was classed as inactive in test [2], in test [3], in test [6], in [16], in [11] and in test [13].

On to `CCOc1ccc2nc(S(N)(=O)=O)sc2c1`, for which the Potency is 34.7 µM (active) in test [1] and 7.5 µM (active) in test [5]. Also, the outcome in test [2], in test [3], in test [6], in test [10], in test [16] and in [11] was inactive. Besides, the result in [13] was inactive. Further, the Potency result in test [4], in test [7], in test [8], in [12], in [14] and in test [15] was “inactive” throughout.

As for `O=C(O)c1cc(C(=O)O)cc(C(=O)O)c1`, the Potency result in [1], in test [4], in test [5], in [7], in [9] and in test [12] was “inactive” in each case. For the same compound, the Potency result in [14] was “inactive”. Besides, the call in test [2], in test [3], in [6], in [10], in test [11] and in test [13] was inactive.

On to `[K+]`, for which the Potency entry in test [1], in [4], in test [5], in [7], in test [12] and in test [15] was “inactive” in each case. In addition, the call in test [2], in test [3], in [6], in test [10], in test [16] and in test [13] was inactive. Also, the Potency in test [14] is 34.7 µM (active).

In the case of `O=C(c1ccccc1)C1(O)CCCCC1`, the Potency result in test [1], in test [4], in test [5], in [7], in [12] and in test [14] was “inactive” each time. The outcome in test [2], in test [3], in test [6], in test [10], in test [16] and in test [11] was inactive. Further, the compound was classed as inactive in test [13].

In the case of `CC(=O)N1C[C@H](O)C[C@H]1C(=O)O`, the Potency result in [1], in [4], in [5], in test [7], in [8] and in [9] was “inactive” throughout. The Potency result in test [12], in test [14] and in test [15] was “inactive” in each case. For the same compound, the compound was classed as inactive in test [2], in test [3], in test [6], in [10], in [16] and in test [11].

For `COc1cc(C(=O)OC(COCCC(C)C)CN2CCOCC2)cc(OC)c1OC` (stereo unspecified), the Potency result in test [1], in [4], in test [5], in test [7], in test [8] and in test [12] was “inactive” each time. Besides, the Potency entry in test [14] and in test [15] was “inactive” in each case. The call in test [2], in test [3], in test [6], in test [10], in [16] and in test [11] was inactive. Besides, the outcome in [13] was inactive.

In the case of `CCCCOC(=O)CCC(C)=O`, the Potency entry in test [1], in test [4], in test [5], in test [7], in test [9] and in test [12] was “inactive” in each case. Further, the Potency result in test [14] and in [15] was “inactive” in each case. Moreover, the outcome in test [2], in test [3], in test [6], in [10] and in [11] was inactive.
